Laboratory results from PubChem BioAssay AID1159580 (chemical genetic matrix, 2015).
Values joined by “and” are separate entries in the source; they are usually repeats but may differ in a detail not shown here. Equal values may be shown once. Screen size: about 5,500 compounds; about 2,000 (36%) were called active. Not shown: some 18% with an inconclusive outcome. Rule as the data show it: active = normalized growth mostly below about 0.91 (no sharp cut-off); inconclusive = no clear call, values can overlap the other calls; inactive = mostly above about 0.92. Some of the results follow.

Assay: chemical genetic growth profiling, strain panel (AID 1159580);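 also: tested at 20 µM; growth read once vehicle control cultures reached saturation at 30 °C; 1 = growth at the plate median or of vehicle wells; lower values mean less growth of the strain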
Conditions: S. cerevisiae deletion strains, growth OD

Measured: normalized growth

CC(=O)N[C@@H](CC(C)C)C(=O)O
inactive: locus YAL013W, strain DEP1, active compounds read low 0.983 | locus YAL021C, strain ccr4, active compounds read low 1 | locus YAL026C, strain drs2, active compounds read low 0.989 | locus YAL030W, strain snc1, active compounds read low 1 | locus YBL061C, strain skt5, active compounds read low 0.986 | locus YBR009C, strain hhf1, active compounds read low 0.99 | locus YBR021W, strain FUR4, active compounds read low 1 | locus YBR023C, strain chs3, active compounds read low 1 | locus YBR171W, strain sec66, active compounds read low 0.981 | locus YBR229C, strain ROT2, active compounds read low 0.996 | locus YBR231C, strain swc5, active compounds read low 0.972 | locus YBR279W, strain paf1, active compounds read low 1 | locus YCL011C, strain gbp2, active compounds read low 1.01 | locus YCL016C, strain dcc1, active compounds read low 0.995 | locus YCL029C, strain bik1, active compounds read low 0.97 | locus YCL069W, strain vba3, active compounds read low 0.996 | locus YCR088W, strain abp1, active compounds read low 1 | locus YDL005C, strain med2, active compounds read low 0.991 | locus YDL035C, strain GPR1, active compounds read low 0.985 | locus YDL040C, strain nat1, active compounds read low 0.988 | locus YDL074C, strain BRE1, active compounds read low 1.02 | locus YDL101C, strain DUN1, active compounds read low 0.994 | locus YDL134C, strain PPH21, active compounds read low 0.987 | locus YDL185W, strain tfp1, active compounds read low 0.944 | locus YDL192W, strain arf1, active compounds read low 0.986 | locus YDR001C, strain nth1, active compounds read low 1 | locus YDR069C, strain doa4, active compounds read low 0.971 | locus YDR101C, strain arx1, active compounds read low 0.989 | locus YDR137W, strain rgp1, active compounds read low 1 | locus YDR150W, strain NUM1, active compounds read low 0.983 | locus YDR159W, strain sac3, active compounds read low 0.961 | locus YDR162C, strain NBP2, active compounds read low 0.981 | locus YDR195W, strain ref2 0.948 | locus YDR297W, strain sur2, active compounds read low 0.991 | locus YDR318W, strain mcm21, active compounds read low 0.97 | locus YDR334W, strain swr1, active compounds read low 0.989 | locus YDR335W, strain msn5, active compounds read low 0.987 | locus YDR388W, active compounds read low 0.989 | locus YDR392W, strain spt3, active compounds read low 1.02 | locus YDR502C, strain sam2, active compounds read low 0.972 | locus YEL003W, strain gim4, active compounds read low 0.989 | locus YEL037C, strain rad23, active compounds read low 0.994 | locus YEL061C, strain CIN8 (second series), active compounds read low 0.986 | locus YEL061C, strain CIN8, active compounds read low 0.993 | locus YER015W, strain faa2, active compounds read low 0.993 | locus YER016W, strain bim1, active compounds read low 1.01 | locus YER110C, active compounds read low 0.97 | locus YER111C, strain swi4, active compounds read low 0.988 | locus YER155C, strain BEM2 (second series), active compounds read low 0.98 | locus YER155C, strain BEM2, active compounds read low 0.992 | locus YER167W, strain BCK2, active compounds read low 0.98 | locus YFR010W, strain ubp6, active compounds read low 0.98 | locus YGL078C, strain dbp3, active compounds read low 0.975 | locus YGL086W, strain mad1, active compounds read low 0.996 | locus YGL167C, strain pmr1, active compounds read low 0.972 | locus YGL173C, strain kem1, active compounds read low 0.97 | locus YGL227W, strain vid30, active compounds read low 0.98 | locus YGL240W, strain doc1, active compounds read low 0.972 | locus YGL248W, strain PDE1, active compounds read low 1.01 | locus YGL253W, strain hxk2, active compounds read low 0.986 | locus YGR135W, strain pre9, active compounds read low 0.945 | locus YGR252W, strain gcn5, active compounds read low 1 | locus YHR013C, strain ard1, active compounds read low 1.01 | locus YHR027C, strain rpn1, active compounds read low 1 | locus YHR030C, strain SLT2, active compounds read low 0.975 and 1.04 | locus YHR079C, strain IRE1 (second series), active compounds read low 0.985 | locus YHR079C, strain IRE1, active compounds read low 1.02 | locus YHR094C, strain hxt1, active compounds read low 0.984 | locus YHR129C, strain ARP1, active compounds read low 0.992 | locus YHR142W, strain chs7, active compounds read low 0.992 | locus YHR200W, strain rpn10, active compounds read low 0.978 | locus YIL066C, strain RNR3, active compounds read low 1.01 | locus YIL073C, strain SPO22, active compounds read low 0.849 | locus YIL125W, strain kgd1, active compounds read low 0.992 | locus YIR030C, strain dcg1, active compounds read low 0.969 | locus YJL092W, strain hpr5, active compounds read low 0.989 | locus YJL095W, strain BCK1 (second series), active compounds read low 0.98 | locus YJL095W, strain BCK1, active compounds read low 1.04 and 1.03 | locus YJL115W, strain asf1, active compounds read low 1 | locus YJL129C, strain trk1, active compounds read low 0.959 | locus YJL134W, strain LCB3, active compounds read low 0.984 | locus YJL154C, strain vps35, active compounds read low 0.994 | locus YJL164C, strain tpk1, active compounds read low 1.01 | locus YJL166W, strain qcr8, active compounds read low 0.972 | locus YJL168C, strain set2, active compounds read low 0.997 | locus YJL187C, strain SWE1 (second series), active compounds read low 1.02 | locus YJR043C, strain POL32, active compounds read low 1.02
